Source: PubChem BioAssay (NCATS)
Records with an inconclusive call do not appear. Entries that show only a call come without a potency. The source made the active and inactive calls. Calls follow the shape of the dose curve; as a rule, active = well fitted inhibition curve with a large enough effect; inconclusive = small, poorly fitted or top-dose-only effect; inactive = flat fitted curve, though single readings scatter.

These compounds were tested on CP215 (assay: qHTS profiling for inhibitors of Plasmodium falciparum proliferation (AID 504749; also: nearly all actives have a fitted effect of over 60% in size)). Settings: P. falciparum in erythrocytes, SYBR Green DNA, 72 h; series mostly up to 28.7 µM.
Procedure, shortened: (§1)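 Readout was DNA-dye fluorescence from lysed cultures, ex 485/em 535 nm. Parasitized red cells had grown 72 h with compound; data scaled between 0.29 uM artemisinin and DMSO wells and corrected using vehicle-only plates.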
Potency is read from the fitted curve at half-maximal effect.

| SMILES | Potency |
| --- | --- |
| CN1CC(=O)N2C(Cc3c([nH]c4ccccc34)[C@H]2c2ccc3c(c2)OCO3)C1=O (stereo not given in full) | inactive |
| O=C1C(CCC(O)c2ccc(F)cc2)C(c2ccc(O)cc2)N1c1ccc(F)cc1 (stereo not given) | inactive |
| COc1ccnc(CS(=O)c2nc3ccc(OC(F)F)cc3[nH]2)c1OC (stereo not given) | inactive |
| CC(C)CN(C[C@@H](O)[C@H](Cc1ccccc1)NC(=O)O[C@H]1CO[C@H]2OCC[C@H]21)S(=O)(=O)c1ccc(N)cc1 | inactive |
| COc1c(C)c2c(c(O)c1CC=C(C)CCC(=O)OCCN1CCOCC1)C(=O)OC2 | 6.01 µM (active) |

What follows are compounds tested on CP217 in the same assay as above. Settings: P. falciparum in erythrocytes, SYBR Green DNA, 72 h; series mostly up to 28.7 µM.
Procedure, shortened: as §1

| SMILES | Potency |
| --- | --- |
| CN1CC(=O)N2C(Cc3c([nH]c4ccccc34)[C@H]2c2ccc3c(c2)OCO3)C1=O (stereo not given in full) | inactive |
| O=C1C(CCC(O)c2ccc(F)cc2)C(c2ccc(O)cc2)N1c1ccc(F)cc1 (stereo not given) | inactive |
| COc1ccnc(CS(=O)c2nc3ccc(OC(F)F)cc3[nH]2)c1OC (stereo not given) | inactive |
| CC(C)CN(C[C@@H](O)[C@H](Cc1ccccc1)NC(=O)O[C@H]1CO[C@H]2OCC[C@H]21)S(=O)(=O)c1ccc(N)cc1 | inactive |
| COc1c(C)c2c(c(O)c1CC=C(C)CCC(=O)OCCN1CCOCC1)C(=O)OC2 | 7.94 µM (active) |

Each compound was assayed on CP237 in the same assay as above. Settings: P. falciparum in erythrocytes, SYBR Green DNA, 72 h; series mostly up to 28.7 µM.
Procedure, shortened: as §1

| SMILES | Potency |
| --- | --- |
| CN1CC(=O)N2C(Cc3c([nH]c4ccccc34)[C@H]2c2ccc3c(c2)OCO3)C1=O (stereo not given in full) | inactive |
| O=C1C(CCC(O)c2ccc(F)cc2)C(c2ccc(O)cc2)N1c1ccc(F)cc1 (stereo not given) | inactive |
| COc1ccnc(CS(=O)c2nc3ccc(OC(F)F)cc3[nH]2)c1OC (stereo not given) | inactive |
| CC(C)CN(C[C@@H](O)[C@H](Cc1ccccc1)NC(=O)O[C@H]1CO[C@H]2OCC[C@H]21)S(=O)(=O)c1ccc(N)cc1 | inactive |
| COc1c(C)c2c(c(O)c1CC=C(C)CCC(=O)OCCN1CCOCC1)C(=O)OC2 | 8.91 µM (active) |

Each compound was assayed on CP238 in the same assay as above. Settings: P. falciparum in erythrocytes, SYBR Green DNA, 72 h; series mostly up to 28.7 µM.
Procedure, shortened: as §1

| SMILES | Potency |
| --- | --- |
| CN1CC(=O)N2C(Cc3c([nH]c4ccccc34)[C@H]2c2ccc3c(c2)OCO3)C1=O (stereo not given in full) | inactive |
| O=C1C(CCC(O)c2ccc(F)cc2)C(c2ccc(O)cc2)N1c1ccc(F)cc1 (stereo not given) | inactive |
| COc1ccnc(CS(=O)c2nc3ccc(OC(F)F)cc3[nH]2)c1OC (stereo not given) | inactive |
| CC(C)CN(C[C@@H](O)[C@H](Cc1ccccc1)NC(=O)O[C@H]1CO[C@H]2OCC[C@H]21)S(=O)(=O)c1ccc(N)cc1 | inactive |
| COc1c(C)c2c(c(O)c1CC=C(C)CCC(=O)OCCN1CCOCC1)C(=O)OC2 | 7.94 µM (active) |
